Assay results as given in PubChem BioAssay (NCI).
Compounds without any hit were thinned out: in the full panel of roughly 83,000, 20% have a hit.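 Plates (96-well) were seeded with cells, treated with compound at one concentration, and incubated for 48 hours before percent growth was determined.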 A number with no mark means an inactive call. Calls of active or inactive are those of the source. Rule for the calls: active = growth percent below 10; inactive = the rest.

tested on: OVCAR-5 ovarian; assay: NCI-60 one-dose screen, 48 h (100 = growth as untreated, 0 = no growth, -100 = all killed); conditions: 10 µM unless noted

SMILES	growth
CCCCCN1C=C/C(=C\C(=O)N(C)c2ccc(Oc3ccccc3)cc2)c2ccccc21	92.9%
O=C1Nc2cc(-c3ccc(NC(=O)C4CC4)cc3)ccc2/C1=C/c1ccc[nH]1	98%
COc1cc2nc(-c3ccc(Cl)cc3)cc(OCCCN3CCCC3)c2cc1OC	52.6%
CCCOC(=O)N[C@H]1CCc2c(Cl)c(OC)c(OC)c(OC)c2-c2ccc(SC)c(=O)cc21	44.7%
CCCCCCOc1ccc(/C=N/Nc2cc(C)nc3ccc(Cl)cc23)cc1	26.5%
Nc1c(C(=O)Nc2cccc3cnccc23)sc2nc3c(cc12)CN(Cc1ccccc1)CC3	105%
CCCCOc1ccc(/C(C)=N/Nc2cc(C)nc3ccc(Br)cc23)cc1	113%
Cc1cnc(C(=O)Nc2nc3ccc(S(=O)(=O)Nc4ccc(C(C)(C)C)cc4)cc3[nH]2)cn1	34.8%
CCN1CCN(CCNc2nccc(-c3c(-c4cccc(OC)c4)nc4occn34)n2)S1(=O)=O	130%
CCCCOc1ccc(/C=N/Nc2cc(C)nc3ccc(Br)cc23)cc1	100%
O=c1[nH]nc(-c2ccccc2)c2sc3ncc(-c4ccc(Br)cc4)n3c12	90.4%
O=C(Nc1ccc(NC(=O)c2cc(=O)[nH]c3ccccc23)cc1)Nc1cccc(Cl)c1	87.9%
N#Cc1cc(-c2nc3ccccc3s2)c(=O)n(NS(=O)(=O)c2ccccc2)c1N	102%
Oc1ccc(C(c2ccc(O)cc2)c2ccc(Br)cn2)cc1	78.4%
CCOC(=O)[C@@H]1CCCN(S(=O)(=O)c2ccc(S(=O)(=O)N(CC)CC)c(F)c2)C1	95.5%
N#Cc1cccc(-c2ccc3c(c2)NC(=O)/C3=C\c2ccc[nH]2)c1	38.5%
O=[N+]([O-])c1cc(Br)c2cccc3c2c1CC3	99.4%
NS(=O)(=O)c1ccc(Cn2c(SCC(=O)N/N=C/c3ccccc3O)nc3ccccc3c2=O)cc1	68.4%
CCNC(=O)Oc1ccc(/C(=C(\C)c2ccccc2)c2ccc(OCCN(CC)CC)cc2)cc1	88.2%

SMILES	growth
COc1ccc(C(=O)/C=C/c2cc3ccccc3n3nnnc23)cc1	108%
O=C(N/N=C/c1ccc(Oc2ccccc2)cc1)c1cnn2c1NC(c1ccccc1)C2 (stereo not drawn)	78%
NC1=NN=C(N)C1=Cc1cc2ccccc2n2nnnc12	108%
CCSCC1CC(O)(c2ccccc2)CC(c2ccc(F)cc2)O1 (stereo not drawn)	86.6%
Cc1cccc(NC(=O)Nc2ccc(-n3cnc4cc(-c5ccc(O)cc5)ccc43)cc2)c1	76.8%
COc1ccc(/C=C(\C#N)n2nc3cccc(F)c3n2)cc1	108%
Nc1n[nH]c2cccc(C#Cc3cccc(C(=O)Nc4cccc(C(F)(F)F)c4)c3)c12	57.6%
O=C(Nc1ccccc1C(=O)N/N=C(\c1ccccc1)c1ccccn1)c1ccc(F)cc1	41.7%
C=C1C(=O)O[C@H]2[C@H]1CC/C(C(=O)NCCCCCNC(=O)/C1=C/CC[C@@]3(C)O[C@H]3[C@H]3OC(=O)C(=C)[C@@H]3CC1)=C\CC[C@@]1(C)O[C@@H]21	93.9%
N#Cc1c(NCc2ccccc2I)sc2c1CCCCC2	96.3%
C=C1C(=O)O[C@H]2[C@H]1CC/C(COC(=O)NCC(C)c1ccc(CC(C)C)cc1)=C\CC[C@@]1(C)O[C@@H]21 (stereo partly drawn)	62.4%
Cc1cc(C(=O)/C=C/c2ccc[nH]2)ccc1-n1ccc(C(F)(F)F)n1	95.8%
C=C1C(=O)O[C@H]2[C@H]1CC/C(CNC(=O)/C=C/c1cccc(OC)c1)=C\CC[C@@]1(C)O[C@@H]21	39.8%
COc1cc(/C=N/NC(=O)c2cnn3c2NC(c2ccccc2)C3)ccc1Oc1ccccc1 (stereo not drawn)	59.6%
COc1cc(C2=C(c3cn(C)c4ccccc34)COC2=O)cc(OC)c1OC	17.3%
COc1cc(/C=C\C(=O)O)ccc1OCc1ccccc1	110%
COc1cc2c(=O)n(CCN)c3c4cc5c(cc4ccc3c2cc1OC)OCO5	-76.9% (active)
CCCCCN1C=C/C(=C\C(=O)N(C)c2ccc(OC(F)(F)F)cc2)c2ccccc21	100%
CN(C)CC(O)c1ccc(/C=C/c2ccc(Cl)cc2)cc1 (stereo not drawn)	2.11% (active)
